Assay results from PubChem BioAssay (NCATS).
Results filed as inconclusive are left out. Activity calls are given as the source filed them. Calls come from the whole dose curve; as a rule, active = well fitted inhibition curve with a large enough effect; inconclusive = small, poorly fitted or top-dose-only effect; inactive = flat fitted curve, though single readings scatter.

Assays:
Test in all cases: qHTS profiling for inhibitors of Plasmodium falciparum proliferation (AID 504749); note: nearly all actives have a fitted effect of over 60% in size
Conditions in all cases: P. falciparum in erythrocytes, SYBR Green DNA, 72 h; series mostly up to 28.7 µM
[1] = tested on: DFO2036
Method in brief: (§1)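 SYBR Green fluorescence of parasite DNA, read after lysis and overnight dark incubation, measured growth over 72 h in erythrocyte culture at 0.3% parasitemia and 2.5% hematocrit. Data normalised to DMSO and 0.29 uM artemisinin, with plate-drift correction.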

[2] = tested on: DIV14
Method in brief: as §1

[3] = tested on: DIV17
Method in brief: as §1

[4] = tested on: DIV30
Method in brief: as §1

[5] = tested on: Dd2
Method in brief: as §1

[6] = tested on: ECU
Method in brief: as §1

[7] = tested on: FAB9
Method in brief: as §1

[8] = tested on: GB4
Method in brief: as §1

[9] = tested on: HB3
Method in brief: as §1

[10] = tested on: ICS
Method in brief: as §1

[11] = tested on: JCK
Method in brief: as §1

[12] = tested on: N140
Method in brief: as §1

[13] = tested on: P93_24
Method in brief: as §1

[14] = tested on: P94_40
Method in brief: as §1

[15] = tested on: PAD
Method in brief: as §1

[16] = tested on: PC15
Method in brief: as §1

[17] = tested on: PC26
Method in brief: as §1

[18] = tested on: PC49
Method in brief: as §1

[19] = tested on: SC27B
Method in brief: as §1

[20] = tested on: TAB109
Method in brief: as §1

Measured: Potency
Potency is the fitted concentration of half-maximal effect.

CCCCCCCCCCCCCCCC(=O)O
inactive: all assays above

NC(=O)c1ccccc1O
inactive: all assays above

CCN(CC)CCNC(=O)c1cc(Br)c(N)cc1OC
inactive: all assays above

CC(C)CCCC(C)N (stereo not given)
inactive: all assays above

CCC1Nc2cc(Cl)c(S(N)(=O)=O)cc2S(=O)(=O)N1 (stereo not given)
inactive: all assays above

CCOc1cc(OCC)c(C(=O)CCC(=O)O)cc1OCC
inactive: all assays above

CCCCCCCCOc1ccc(C(=O)c2ccccc2)c(O)c1
inactive: all assays above

CCOc1ccc(NC(C)=O)cc1
inactive: all assays above

O=C(O)c1ccc(S(=O)(=O)N(Cl)Cl)cc1
inactive: all assays above

C[C@@H](O)[C@H]1C(=O)N2C(C(=O)O)=C(S[C@@H]3CN[C@H](CNS(N)(=O)=O)C3)[C@H](C)[C@H]12
inactive: all assays above

CC(=O)NC(=O)c1ccccc1O
inactive: all assays above

COc1cc(C(=O)N2CCCCCCC2)cc(OC)c1OC
inactive: all assays above

O=C(O)P(=O)(O)O
inactive: all assays above

CC(=O)OC[C@H]1O[C@@H](n2ncc(=O)[nH]c2=O)[C@H](OC(C)=O)[C@@H]1OC(C)=O
inactive: all assays above

c1ccc(CC2=NCCN2)cc1
inactive: all assays above

N#CCC(=O)NN
inactive: all assays above

C/C=C/C=N/NC(=O)c1ccncc1
inactive: all assays above

COc1ccc(/C=N/NC(=O)c2ccncc2)cc1OC
inactive: all assays above

O=C(Nc1ncc([N+](=O)[O-])s1)c1cccs1
inactive: all assays above

NC(=S)N/N=C/c1cccnc1
inactive: all assays above

CNCCc1ccccn1
inactive: all assays above

Cc1ccccc1OCC(O)CO (stereo not given)
inactive: all assays above

CCCCCCCC/C=C\CCCCCCCCN
inactive: all assays above

Cc1c(-c2ccccc2)oc2c(C(=O)OCCN3CCCCC3)cccc2c1=O
inactive: all assays above

COc1cc(C(=O)NCc2ccc(OCCN(C)C)cc2)cc(OC)c1OC
inactive: all assays above

CCCCCCCCCCCCSCCOCCO
inactive: all assays above

O=C(O)Cc1csc(-c2ccc(Cl)cc2)n1
inactive: all assays above

Nc1ccc(S(=O)(=O)Nc2cnc3ccccc3n2)cc1
inactive: all assays above

CCCCCCCCCCCCCCCCO
inactive: all assays above

Nc1nc(-c2ccccc2)c(Br)c(=O)[nH]1
inactive: all assays above

CCOC(=O)[C@H](CCc1ccccc1)N[C@@H](C)C(=O)N1[C@H](C(=O)O)C[C@H]2CCCC[C@@H]21
inactive: all assays above

c1ccc(-c2nc[nH]c2-c2ccccc2)cc1
inactive: all assays above

C[N+]1(CC2COC(c3ccccc3)(C3CCCCC3)O2)CCCCC1 (stereo not given)
active: [1] 7.94 µM | [2] 6.01 µM | [3] 6.01 µM | [4] 6.75 µM | [5] 7.08 µM | [6] 4.47 µM | [7] 3.16 µM | [8] 3.38 µM | [9] 4.47 µM | [10] 4.47 µM | [11] 12.6 µM | [12] 11.2 µM | [13] 6.31 µM | [14] 4.47 µM | [15] 5.01 µM | [16] 5.62 µM | [17] 4.26 µM | [18] 6.31 µM | [19] 7.08 µM | [20] 6.31 µM

O=c1[nH]c(=O)n([C@H]2C[C@H](O)[C@@H](CO)O2)cc1F
inactive: all assays above

Nc1nc(N)c(-c2ccccc2)s1
inactive: all assays above

Cc1cccc(C)c1NC(=O)CN1CCCC1
inactive: all assays above

CCOc1ccccc1C(N)=O
inactive: all assays above

O=C1C(=O)c2ccccc2C(O)=C1C1CCC(c2ccc(Cl)cc2)CC1 (stereo not given)
active: [1] 0.0032 µM | [2] 0.0064 µM | [3] 0.0091 µM | [4] 0.0051 µM | [5] 0.0035 µM | [6] 0.0032 µM | [7] 0.0032 µM | [8] 0.0041 µM | [9] 0.0028 µM | [10] 0.002 µM | [11] 0.0056 µM | [12] 0.005 µM | [13] 0.004 µM | [14] 0.0071 µM | [15] 0.0045 µM | [16] 0.0045 µM | [17] 0.0057 µM | [18] 0.005 µM | [19] 0.0007 µM | [20] 0.0025 µM

COP(=O)(OC)OC(c1ccc(Cl)cc1)P(=O)(OC)OC (stereo not given)
inactive: all assays above

COc1cc(C(=S)N2CCOCC2)ccc1O
inactive: all assays above

CCOC(=O)c1ccc(N)cc1
inactive: all assays above

CCCc1ncc(C[n+]2ccccc2C)c(N)n1
inactive: all assays above

CC(C)Cn1cnc2c1c(=O)n(C)c(=O)n2C
inactive: all assays above

Nc1ccc(C(=O)NCC(=O)O)cc1
inactive: all assays above

CCN1/C(=C/C=C/c2sc3ccccc3[n+]2CC)Sc2ccccc21
active: [1] 0.1 µM | [2] 0.478 µM | [3] 0.478 µM | [4] 0.675 µM | [5] 0.112 µM | [6] 0.224 µM | [7] 0.282 µM | [8] 0.301 µM | [9] 0.251 µM | [10] 0.1 µM | [11] 0.398 µM | [12] 0.251 µM | [13] 0.112 µM | [14] 0.112 µM | [15] 0.282 µM | [16] 0.316 µM | [17] 0.849 µM | [18] 1.12 µM | [19] 0.282 µM | [20] 0.141 µM

OCc1ccccn1
inactive: all assays above

FC(F)(F)C(F)(F)C(F)(F)C(F)(F)C(F)(F)C(F)(F)C(F)(F)C(F)(F)Br
inactive: all assays above

CC(=O)Oc1ccc(C)cc1
inactive: all assays above

Oc1ccccc1C=NCc1ccccc1
inactive: all assays above

CC(=O)Nc1ccc(OC(=O)c2ccccc2OC(C)=O)cc1
inactive: all assays above

CC(C)Cc1ccc(CC(=O)O)cc1
inactive: all assays above

O=C(O)CCNC(=O)c1ccccc1
inactive: all assays above

O=C1C(CCS(=O)c2ccccc2)C(=O)N(c2ccccc2)N1c1ccccc1 (stereo not given)
inactive: all assays above

CC(=O)Nc1ccc(OCC(O)CNC(C)C)cc1 (stereo not given)
inactive: all assays above

Cc1ccc(O)c([C@H](CCN(C(C)C)C(C)C)c2ccccc2)c1
active: [1] 5.01 µM | [2] 1.35 µM | [3] 1.2 µM | [4] 6.01 µM | [5] 2.51 µM | [6] 3.98 µM | [7] 8.91 µM | [8] 1.51 µM | [9] 7.94 µM | [10] 1 µM | [11] 7.94 µM | [12] 2 µM | [13] 4.47 µM | [14] 2.24 µM | [15] 2.82 µM | [16] 3.16 µM | [17] 4.78 µM | [18] 3.16 µM | [19] 4.47 µM | [20] 3.55 µM
